The values that follow come from PubChem BioAssay AID602365 (National Center for Advancing Translational Sciences (NCATS), 2012).

Records with an inconclusive call do not appear. The source made the active and inactive calls. Calls come from the whole dose curve; as a rule, active = well fitted inhibition curve with a large enough effect; inconclusive = small, poorly fitted or top-dose-only effect; inactive = flat fitted curve, though single readings scatter.

In the assay the target is Luciferin 4-monooxygenase (Photinus pyralis) (UniProt P08659). The experiment in a line: FLuc inhibitory activity for the follow-up compounds in a biochemical assay with 1mM D-luciferin. Conditions: purified FLuc, luminescence; series mostly up to 57.5 µM. The source says: NCGC Assay Overview: Firefly (Photinus pyralis) luciferase is one of the most commonly used transcriptional reporters. It is considered one of the more dynamically responsive reporters - that is, responsive to changes in reporter transcription - as it requires no post-translational modifications and is enzymatically active directly after protein synthesis (Wood, 1998). With no endogenous expression in mammalian cells and without the requirement of external excitation, it offers very little background signal, thus generally providing excellent signal to background for most assays. Previous profiling work to determine the prevalence of compounds that affect FLuc enzymatic activity (PubChem AID 411) identified that ~3% of the MLSMR library (then at ~72K) inhibited FLuc. […] Of the compounds identified in this profile that inhibited FLuc, 151 compounds were selected for further analysis, in an effort to better understand their mode of inhibiting FLuc. The assay described here was to determine the activity of the compounds in a FLuc assay that contained a KM concentration of ATP and a high concentration (1mM) of D-luciferin.
Sequence of Luciferin 4-monooxygenase (Photinus pyralis) (P08659 whole entry, looked up): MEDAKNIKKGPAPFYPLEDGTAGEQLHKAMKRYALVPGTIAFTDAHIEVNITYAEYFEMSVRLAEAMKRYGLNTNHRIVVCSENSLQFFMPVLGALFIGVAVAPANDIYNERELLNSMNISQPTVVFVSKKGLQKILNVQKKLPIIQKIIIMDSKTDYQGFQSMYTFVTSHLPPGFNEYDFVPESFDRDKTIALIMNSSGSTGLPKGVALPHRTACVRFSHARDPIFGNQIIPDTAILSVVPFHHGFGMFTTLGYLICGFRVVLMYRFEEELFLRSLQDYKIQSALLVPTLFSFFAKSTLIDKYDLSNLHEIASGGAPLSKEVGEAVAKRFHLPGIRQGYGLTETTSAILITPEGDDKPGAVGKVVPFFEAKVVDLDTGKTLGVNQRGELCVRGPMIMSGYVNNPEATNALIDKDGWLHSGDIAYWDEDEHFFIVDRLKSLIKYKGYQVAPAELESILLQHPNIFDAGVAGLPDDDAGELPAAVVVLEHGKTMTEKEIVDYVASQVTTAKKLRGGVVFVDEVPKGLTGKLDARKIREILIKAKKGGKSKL
NCGC Assay Protocol Summary: Reagents: 50mM Tris acetate, pH 7.5; 10mM Mg acetate; 1mM D-luciferin (Sigma #L9504); 10uM ATP; 0.01% Tween-20; 0.05% BSA; 10nM P. pyralis luciferase (Sigma #L9506) Control compounds used were two known firefly luciferase inhibitors (3-(5-(3-chlorophenyl)-1,2,4-oxadiazol-3-yl)benzoic acid and 5-(2-fluorophenyl)-3-phenyl-1,2,4-oxadiazole), and DMSO. Three microliters containing firefly luciferase substrates in buffer (final concentrations: 50mM Tris acetate, pH 7.5, 10mM Mg acetate, 0.01% Tween-20, 0.05% BSA, 1mM D-luciferin, 10uM ATP) are dispensed into each well of a Greiner white, solid-bottom 1536-well format plate using a flying reagent dispenser (FRD). These assay plates were then treated with 23nL of compound or DMSO using a Kalypsys pin tool, which allows for delivery of a 12-point intraplate titration of each compound to the assay plate (quantitative HTS), with a final compound concentrations ranging from approximately ~60uM to 0.3nM. One microliter of firefly luciferase in […] Tris-acetate buffer was then delivered by FRD to each well for a final enzyme concentration of 10nM. Luciferase activity was then measured using a ViewLux CCD imager (PerkinElmer), with an average exposure time of 2-30 seconds (2X binning, medium/high gain).
As to `Nc1ccc2nc(-c3ccccc3)sc2c1`, the Potency was 0.919 µM (active). To `COc1cc(OC)cc(C(=O)Nc2ccc(-c3nc4ccccc4s3)c(C)c2)c1` belongs “inactive”; to `O=C(O)c1ccc(NC(=O)c2cc(S(=O)(=O)N3CCCCC3)c(Cl)cc2Cl)cc1`, “inactive”. The result for `Cc1ccc2sc(-c3ccc(N)cc3)nc2c1` reads 0.517 µM (active).

As to `O=C(Nc1ccccc1C(=O)O)c1ccc(NC(=O)C2CC2)cc1`, the Potency is 4.11 µM (active). The result for `COc1ccc(-c2nc3ccccc3s2)cc1NC(=O)c1ccc(F)cc1` reads “inactive”; that for `Cc1c(NC(=O)C(C)(C)C)cccc1-c1nc2ccccc2s1`, 10.3 µM (active). To `COc1cccc(-c2nc3ccccc3s2)c1` belongs 5.17 µM (active); to `Cc1ccc(C(=O)Nc2cccc(C(=O)O)c2)cc1S(=O)(=O)N1CCOCC1`, 16.3 µM (active); to `O=C(O)c1cccc(NC(=O)c2cccc(S(=O)(=O)N3CCc4ccccc43)c2)c1`, “inactive”. To `Nc1cccc(-c2nc3ccc(N)cc3s2)c1` belongs 2.59 µM (active); to `Cc1c(NC(=O)c2cc(-n3cnnc3)ccc2Cl)cccc1-c1nc2ccccc2s1`, 0.919 µM (active). On to `Oc1ccc(-c2nc3ccccc3s2)c(O)c1`, for which the Potency was 16.3 µM (active). The result for `Nc1ccc(-c2nc3cc(N)ccc3s2)cc1` reads 18.3 µM (active).

In the case of `Cc1ccc(C(=O)Nc2ccc(C(=O)O)cc2)cc1S(=O)(=O)NCc1ccccc1`, the Potency result was “inactive”.

For `O=C(Nc1ccccc1C(=O)O)c1cc(S(=O)(=O)Nc2ccccc2)ccc1Cl`, the Potency entry is “inactive”. On to `Cc1cccc(C(=O)Nc2ccc(-c3nc4ccccc4s3)cc2Cl)c1`, for which the Potency entry was “inactive”.

As to `O=C(Nc1ccccc1C(=O)O)c1ccc(NC(=O)C2CCCO2)cc1` (stereo not given), the Potency is 20.6 µM (active). To `Nc1ccc(C(=O)Nc2ccccc2C(=O)O)cc1` belongs 20.6 µM (active); to `COc1ccc2nc(NC(=O)c3ccc(S(=O)(=O)N4CCCC(C)C4)cc3)sc2c1` (stereo not given), “inactive”. The result for `Cc1ccc(C(=O)Nc2ccccc2C(=O)O)cc1S(=O)(=O)N1CCCCCC1` reads 5.17 µM (active); that for `Cc1ccc2nc(-c3ccc(NC(=O)CN4CCN(C(=O)c5ccco5)CC4)cc3)sc2c1`, 14.6 µM (active). On to `CCn1c(C)nc2cc(-c3nc4n(n3)Cc3ccccc3-4)ccc21`, for which the Potency was 0.163 µM (active). `COc1ccc(C(=O)Nc2ccccc2C(=O)N/N=C/c2ccc(O)c(OC)c2)cc1`: the Potency is 0.0103 µM (active). To `COc1ccccc1C(=O)Nc1ccc(C(=O)O)cc1` belongs “inactive”. To `CN=c1scc(-c2ccccc2F)n1/N=C/c1ccc[nH]1` belongs 0.0819 µM (active); to `O=C(Cc1ccccc1)Nc1ccc(C(=O)Nc2ccccc2C(=O)O)cc1`, 20.6 µM (active). `COc1ccc(C(=O)Nc2ccccc2C(=O)Nc2ccc(C(=O)O)cc2)cc1`: the Potency is 8.19 µM (active). Take `COc1c(C)cccc1C(=O)Nc1ccc(-c2nc3ccccc3s2)c(Cl)c1`: the Potency result was “inactive”. To `O=C(O)c1cccc(NC(=O)c2ccc(Cl)c(S(=O)(=O)N3CCCCCC3)c2)c1` belongs 3.26 µM (active); to `Nc1ccc(-c2nc3ccc(N)cc3s2)cc1`, 1.83 µM (active). To `CC(C)(C)C(=O)Nc1ccc(-c2nc3ccccc3s2)cc1` belongs 0.0411 µM (active); to `Cc1c(NC(=O)c2cccs2)cccc1-c1nc2ccccc2s1`, 14.6 µM (active).

On to `O=C(Nc1cccc(-c2nc3ccccc3s2)c1)c1cc(-n2cnnc2)ccc1Cl`, for which the Potency is 8.19 µM (active). To `O=C(Cc1ccc(Cl)cc1)Nc1cccc(C(=O)Nc2ccccc2C(=O)O)c1` belongs 36.6 µM (active); to `O=C(O)c1cccc(NC(=O)c2ccccc2NC(=O)c2ccco2)c1`, “inactive”. On to `O=C(Nc1ccccc1C(=O)O)c1cccc(NC(=O)c2ccc(Br)o2)c1`, for which the Potency was 20.6 µM (active). `CC(C)c1ccc(-c2nc3ccccc3s2)cc1`: the Potency is 0.183 µM (active). The result for `CC(C)CC(=O)Nc1cccc(C(=O)Nc2ccccc2C(=O)O)c1` reads 23.1 µM (active); that for `CCCC(=O)Nc1nc2ccc(OCC)cc2s1`, 29.1 µM (active).
